PubChem BioAssay AID1159580 (chemical genetic matrix, 2015)
Hit rate of the full screen: of about 5,500 compounds, about 2,000 (36%) were called active. Inconclusive results (about 18%) are left out. No stated cut-off is given here; in the data, active means normalized growth mostly below about 0.91 (no sharp cut-off); inconclusive means no clear call, values can overlap the other calls; inactive means mostly above about 0.92. The list shows a part of the results.

Experiment: chemical genetic growth profiling, strain panel (AID 1159580);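 further: tested at 20 µM; growth read once vehicle control cultures reached saturation at 30 °C; 1 = growth at the plate median or of vehicle wells; lower values mean less growth of the strain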
Conditions: S. cerevisiae deletion strains, growth OD
[1] = locus YHR030C, strain SLT2, hits give low values
[2] = locus YHR079C, strain IRE1, hits give low values
[3] = locus YJL095W, strain BCK1, hits give low values
[4] = locus YJR066W, strain TOR1, hits give low values
[5] = locus YLR113W, strain HOG1, hits give low values
[6] = locus YNL183C, strain NPR1, hits give low values
[7] = locus YOR231W, strain MKK1, hits give low values
[8] = locus YPL256C, strain CLN2, hits give low values

Measured: normalized growth

O=C(NC(=O)c1ccccc1Cl)Nc1ccc(OC(F)(F)F)cc1
inactive: locus YAL021C, strain ccr4, hits give low values 1.05 | locus YAL026C, strain drs2, hits give low values 1.02 | locus YAL030W, strain snc1, hits give low values 1.03 | locus YBL061C, strain skt5, hits give low values 1.02 | locus YBR009C, strain hhf1, hits give low values 0.999 | locus YBR023C, strain chs3, hits give low values 1.04 | locus YBR171W, strain sec66, hits give low values 1.05 | locus YBR231C, strain swc5, hits give low values 1.06 | locus YBR279W, strain paf1, hits give low values 1.01 | locus YCL011C, strain gbp2, hits give low values 1.04 | locus YCL016C, strain dcc1, hits give low values 1.04 | locus YCL061C, strain MRC1, hits give low values 1.04 | locus YCL069W, strain vba3, hits give low values 1.04 | locus YCR088W, strain abp1, hits give low values 1.03 | locus YDL005C, strain med2, hits give low values 1.05 | locus YDL040C, strain nat1, hits give low values 1.03 | locus YDR001C, strain nth1, hits give low values 1.02 | locus YDR069C, strain doa4, hits give low values 1.06 | locus YDR137W, strain rgp1, hits give low values 1.06 | locus YDR159W, strain sac3, hits give low values 1.04 | locus YDR195W, strain ref2 1.11 | locus YDR297W, strain sur2, hits give low values 1.03 | locus YDR334W, strain swr1, hits give low values 1.04 | locus YDR335W, strain msn5, hits give low values 1.04 | locus YDR392W, strain spt3, hits give low values 1.01 | locus YEL003W, strain gim4, hits give low values 1.03 | locus YEL037C, strain rad23, hits give low values 1.03 | locus YEL061C, strain CIN8 (second series), hits give low values 1.03 | locus YER015W, strain faa2, hits give low values 1.02 | locus YER016W, strain bim1, hits give low values 1.03 | locus YER111C, strain swi4, hits give low values 1.04 | locus YER155C, strain BEM2 (second series), hits give low values 1.07 | locus YFR010W, strain ubp6, hits give low values 1.03 | locus YGL167C, strain pmr1, hits give low values 1.03 | locus YGL173C, strain kem1, hits give low values 1.05 | locus YGL227W, strain vid30, hits give low values 1.03 | locus YGL240W, strain doc1, hits give low values 1.04 | locus YGL253W, strain hxk2, hits give low values 1.03 | locus YHR013C, strain ard1, hits give low values 1.09 | locus YHR027C, strain rpn1, hits give low values 1.04 | [1] 1.07 | [2] 1.07 | locus YHR142W, strain chs7, hits give low values 1.01 | locus YJL092W, strain hpr5, hits give low values 1.03 | locus YJL095W, strain BCK1 (second series), hits give low values 1.02 | [3] 1.06 | locus YJL115W, strain asf1, hits give low values 1.03 | locus YJL129C, strain trk1, hits give low values 1.08 | locus YJL154C, strain vps35, hits give low values 1.04 | locus YJL164C, strain tpk1, hits give low values 1.02 | locus YJL166W, strain qcr8, hits give low values 1.05 | locus YJL187C, strain SWE1, hits give low values 1.03 | [4] 0.971 | locus YKL160W, strain elf1, hits give low values 1.05 | locus YKR026C, strain gcn3, hits give low values 1.04 | locus YKR091W, strain srl3, hits give low values 1.03 | locus YLL001W, strain dnm1, hits give low values 1.06 | locus YLL026W, hits give low values 1.02 | locus YLL041C, strain sdh2, hits give low values 1.03 | locus YLR027C, strain aat2, hits give low values 1.04 | [5] 1.07 | locus YLR221C, strain rsa3, hits give low values 1.05 | locus YLR258W, strain gsy2, hits give low values 1.02 | locus YLR262C, strain YPT6 (second series), hits give low values 1.06 | locus YLR320W, strain mms22, hits give low values 1.06 | locus YLR342W, strain FKS1, hits give low values 1.04 | locus YLR357W, strain rsc2, hits give low values 1.07 | locus YLR370C, strain arc18, hits give low values 1.04 | locus YLR384C, strain iki3, hits give low values 1.03 | locus YML120C, strain ndi1, hits give low values 1.03 | locus YMR058W, strain fet3, hits give low values 1.03 | locus YMR125W, strain sto1, hits give low values 1.06 | locus YMR129W, hits give low values 1.03 | locus YMR205C, strain PFK2, hits give low values 1.07 | locus YMR231W, strain pep5, hits give low values 1.03 | locus YNL071W, strain lat1, hits give low values 1.05 | [6] 0.985 | locus YNL209W, strain ssb2, hits give low values 1.03 | locus YNL248C, strain rpa49, hits give low values 1.07 | locus YNL322C, strain KRE1 (second series), hits give low values 1.05 | locus YNR049C, strain mso1, hits give low values 1.03 | locus YOR001W, strain rrp6, hits give low values 1.01 | locus YOR070C, strain gyp1, hits give low values 1.05 | locus YOR080W, strain dia2, hits give low values 1.05 | locus YOR083W, strain WHI5, hits give low values 1.05 | locus YOR106W, strain vam3, hits give low values 1.07 | [7] 1.07 | locus YOR265W, strain rbl2, hits give low values 1.03 | locus YOR270C, strain vph1, hits give low values 1.1 | locus YOR290C, strain snf2, hits give low values 1.07 | locus YPL051W, strain arl3, hits give low values 1.07 | locus YPL078C, strain atp4, hits give low values 1.06 | locus YPL106C, strain sse1, hits give low values 1.02 | locus YPL240C, strain hsp82, hits give low values 1.01 | [8] 1.11

N#C/C(=N/Nc1ccc(F)cc1)C(=O)c1ccccc1
active: locus YAR019C, strain CDC15, hits give low values 0.853 | locus YBL105C, strain PKC1, hits give low values 0.855 | locus YBR135W, strain CKS1, hits give low values 0.842 | locus YBR136W, strain MEC1, hits give low values 0.844 | locus YBR160W, strain CDC28, hits give low values 0.862 | locus YDL017W, strain CDC7, hits give low values 0.858 | locus YDL028C, strain MPS1, hits give low values 0.859 | locus YDL101C, strain DUN1, hits give low values 0.903 | locus YDL108W, strain KIN28, hits give low values 0.859 | locus YDR052C, strain DBF4, hits give low values 0.84 | locus YDR054C, strain cdc34, hits give low values 0.853 | locus YDR226W, strain ADK1, hits give low values 0.832 | locus YFL009W, strain cdc4, hits give low values 0.842 | locus YFL029C, strain CAK1, hits give low values 0.841 | locus YFR003C, strain YPI1, hits give low values 0.854 | locus YFR028C, strain CDC14, hits give low values 0.855 | [1] 0.704 | locus YIL147C, strain SLN1, hits give low values 0.842 | locus YJR016C, strain ILV3, hits give low values 0.84 | locus YKL193C, strain SDS22, hits give low values 0.873 | [5] 0.804 | locus YMR001C, strain CDC5, hits give low values 0.841 | locus YMR277W, strain FCP1, hits give low values 0.85 | locus YNL006W, strain LST8, hits give low values 0.853 | locus YNL161W, strain CBK1, hits give low values 0.863 | locus YNL207W, strain RIO2, hits give low values 0.83 | locus YNL222W, strain SSU72, hits give low values 0.87 | locus YOL078W, strain AVO1, hits give low values 0.852 | locus YOR329C, strain SCD5, hits give low values 0.868 | locus YPL204W, strain HRR25, hits give low values 0.653 | locus YPL209C, strain IPL1, hits give low values 0.876 | [8] 0.747 | locus YPR025C, strain CCL1, hits give low values 0.863 | locus YPR106W, strain ISR1, hits give low values 0.886 | locus YPR111W, strain DBF20, hits give low values 0.862 | strain NNK1, hits give low values 0.883 | strain TSCII, hits give low values 0.844
inactive: locus YDL132W, strain cdc53, hits give low values 0.906 | locus YDL214C, strain PRR2, hits give low values 0.913 | locus YDR477W, strain SNF1, hits give low values 0.756 | locus YER123W, strain YCK3, hits give low values 0.794 | locus YER133W, strain GLC7, hits give low values 0.885 | locus YFR019W, strain FAB1, hits give low values 0.913 | locus YGR040W, strain KSS1, hits give low values 0.693 | locus YGR052W, strain FMP48, hits give low values 0.98 | locus YGR092W, strain DBF2, hits give low values 0.769 | [2] 0.826 | locus YHR082C, strain KSP1, hits give low values 0.762 | locus YHR205W, strain SCH9, hits give low values 0.799 | [3] 0.731 | locus YJL128C, strain PBS2, hits give low values 0.942 | locus YJL157C, strain FAR1, hits give low values 0.907 | locus YJR066W, strain TOR1 (second series), hits give low values 0.836 | [4] 0.654 | locus YKL048C, strain ELM1, hits give low values 0.895 | locus YKL067W, strain YNK1, hits give low values 0.872 | locus YKL101W, strain HSL1, hits give low values 0.839 | locus YKL203C, strain TOR2, hits give low values 0.883 | locus YLR133W, strain CKI1, hits give low values 0.815 | locus YLR403W, strain SFP1, hits give low values 0.721 | locus YML070W, strain DAK1, hits give low values 0.854 | locus YMR205C, strain PFK2 (second series), hits give low values 0.821 | locus YNL020C, strain ARK1, hits give low values 0.819 | [6] 0.657 | locus YNL307C, strain MCK1 (second series), hits give low values 0.795 | locus YOL136C, strain PFK27, hits give low values 0.885 | locus YOR061W, strain CKA2, hits give low values 0.849 | locus YOR119C, strain RIO1, hits give low values 0.783 | [7] 0.736 | locus YPL031C, strain PHO85, hits give low values 0.701 | locus YPL153C, strain RAD53, hits give low values 0.757
